High-throughput results: PubChem, National Center for Advancing Translational Sciences (NCATS)
GLA spleen mod: inhibitors or activators of human alpha-galactosidase in spleen homogenate | Potency, µM (titrated, usually from 80 µM), actives largely listed as inhibitors | 240,000 compounds, 0.008% hits | AID 2107 | P06280 | human spleen homogenate, 4MU-alpha-Gal fluorescence, 40 min
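Human spleen homogenate (1 ug) was the enzyme source, with 4-methylumbelliferyl-alpha-D-galactopyranoside (1 mM final) in pH 5.0 citrate buffer with 0.01% Tween-20. Compounds were titrated; after 40 min at 37C, NaOH/glycine stop, 4-MU fluorescence read; AC50 from Hill fits.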
PKM2 activator: increases activity of human pyruvate kinase M2; purified PKM2, Kinase-Glo ATP luminescence, activation; response scale: 0% is enzyme alone, no compound; Potency, µM (doses to about 57.5 µM), hits mostly activators; 260,000 compounds, 0.34% hits; AID 1631; note: nearly all actives have a fitted effect of over 55% in size
Target sequence (P14618 whole entry, looked up): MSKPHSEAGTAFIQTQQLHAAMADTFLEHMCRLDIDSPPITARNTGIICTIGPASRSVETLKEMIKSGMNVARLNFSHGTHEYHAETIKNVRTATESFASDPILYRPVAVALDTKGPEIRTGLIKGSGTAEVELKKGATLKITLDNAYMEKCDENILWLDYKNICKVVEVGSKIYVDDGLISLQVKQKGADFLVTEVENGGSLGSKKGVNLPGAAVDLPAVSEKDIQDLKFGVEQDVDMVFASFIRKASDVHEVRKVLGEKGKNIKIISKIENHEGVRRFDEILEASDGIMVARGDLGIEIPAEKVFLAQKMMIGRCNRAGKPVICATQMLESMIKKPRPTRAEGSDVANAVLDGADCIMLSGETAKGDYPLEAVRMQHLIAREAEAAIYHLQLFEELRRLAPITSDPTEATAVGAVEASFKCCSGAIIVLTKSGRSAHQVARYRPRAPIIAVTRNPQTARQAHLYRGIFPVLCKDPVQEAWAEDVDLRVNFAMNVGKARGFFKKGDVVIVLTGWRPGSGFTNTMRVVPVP
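Kinase-Glo luminescence reports ATP generated from ADP (0.1 mM) and PEP (0.5 mM) by purified hPK-M2 after 1 h at room temperature, pH 7.2 imidazole buffer; intermediate enzyme activity allows detecting inhibitors and activators.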
GLA inh pH 4.5: alpha-galactosidase A (human) inhibition, pH 4.5; P06280; purified enzyme, 4-MU-alpha-Gal fluorescence, pH 4.5; activity change, negative = inhibition, % at 105 µM; 230,000 tested, under 10 active; AID 1467
HttQ103 aggreg: mutant huntingtin aggregation inhibition. PC12 HttQ103-GFP aggregates, Acumen cytometry, 40 h. Potency, µM (top dose mostly 46.1 µM), usual class: inhibitors. 220,000 compounds, 1.1% hits. AID 1688; note: nearly all actives have a fitted effect of over 60% in size
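Huntingtin Q103 exon 1–GFP aggregates in induced PC12 cells (100 nM tebufenozide) were quantified by cytometry from lysates, with compounds dosed in titration.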
HTT ATP protect: cytoprotection in Huntington HTT-Q103 PC12 cell model | PC12 HTT-Q103 induced, cytoprotection, ATP luminescence, 40 h | Potency, µM (top dose mostly 56.4 µM), usual class: activators | 230,000 compounds, 0.14% hits | AID 1471; note: nearly all actives have a fitted effect of over 45% in size
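Rat PC12, Q103 Htt exon1-GFP fusion, ecdysone promoter; tebufenozide inducer 100 nM final; compound titration; qHTS, 1500 cells/well; ATPlite luminescent read.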
HeLa tox: counter-screen for pyruvate kinase M2 activators: HeLa cytotoxicity | shares compounds with PKM2 activator | HeLa viability, CellTiter-Glo ATP luminescence, 24 h | activity change, negative = cytotoxicity, % at 57.5 µM | 230 tested, under 10 active | AID 1898
A number is an active result; [ ] = another dose, or the depositor's remark. A selection: hits, their analogues and other compounds. The true share with any hit is near 1.2%. Calls come from the whole dose curve; as a rule, active = well fitted curve in the direction sought with a large enough effect; inconclusive = small, poorly fitted or top-dose-only effect, or another doubt; inactive = no such curve, though single readings can be large; an effect the other way counts as inactive or inconclusive.

How did CCCNC(=O)c1ccc(CN2CCc3ccccc3C2)cc1 do in these assays?
GLA spleen mod: inactive; PKM2 activator: inactive; GLA inh pH 4.5: inactive; HttQ103 aggreg: inactive; HTT ATP protect: inactive[10 µM]

Results for C[C@H]1C2=C3C(CC[C@H]4C(OCc5ccc(F)cc5C(F)(F)F)OC[C@](C)([C@@H]34)N(C(=O)OC(C)(C)C)C2)C(CO)C1CO (some centres not stated) ?
GLA spleen mod: inactive; PKM2 activator: inactive; GLA inh pH 4.5: inactive; HTT ATP protect: inactive

How did CCCN1C(=O)S/C(=C\c2ccc(N3CCOCC3)cc2C)C1=O do in these assays?
GLA spleen mod: inactive; PKM2 activator: inactive; GLA inh pH 4.5: inactive; HttQ103 aggreg: inactive; HTT ATP protect: inactive

How did O=C(c1cnccn1)N1CCC2(CCCN(Cc3ccncc3)C2)CC1 do in these assays?
GLA spleen mod: inactive; HTT ATP protect: inactive

What do the screens show for `C/C(Cl)=C\Cn1c(NCCc2ccccc2)nc2c1c(=O)n(C)c(=O)n2C`?
GLA spleen mod: inactive; PKM2 activator: inactive; GLA inh pH 4.5: inactive; HttQ103 aggreg: 4.47µM; HTT ATP protect: inactive

What do the screens show for `Oc1ccc(Br)cc1-c1nc2cnccn2c1NC1CCCCC1`?
GLA spleen mod: inactive; PKM2 activator: inactive; GLA inh pH 4.5: inactive; HttQ103 aggreg: inconclusive; HTT ATP protect: inactive

How did COCCn1c(=O)c(-c2ccc(OC)cc2)nc2cnc(N3CCOCC3)nc21 do in these assays?
GLA spleen mod: inactive; HTT ATP protect: inactive

Results for COc1cc2c(s1)c1cnn(Cc3ccccc3F)c(=O)c1n2C ?
HeLa tox: inactive

How did COc1ccc(N2CCN(c3ncnc4c3[nH]c3ccccc34)CC2)cc1 do in these assays?
GLA spleen mod: inactive; PKM2 activator: inactive; GLA inh pH 4.5: inactive; HttQ103 aggreg: inconclusive; HTT ATP protect: inactive

Results for Cn1c(SCCCC(=O)c2ccc(F)cc2)nnc1-c1ccncc1 ?
GLA spleen mod: inactive; PKM2 activator: inactive; GLA inh pH 4.5: inactive; HttQ103 aggreg: inactive; HTT ATP protect: inactive

What do the screens show for `CCOC(=O)Cn1c(=O)c(-c2cc(Br)ccc2N)nc2ccccc21`?
GLA spleen mod: inactive; PKM2 activator: inactive; GLA inh pH 4.5: inactive; HttQ103 aggreg: inactive[9.22 µM]; HTT ATP protect: inactive[10 µM]

Results for CC(C)(C)c1ccc(OC2C(O)COC2/C=C/C#Cc2ccccc2)cc1 (configuration not stated) ?
GLA spleen mod: inactive[17.5 µM]; HTT ATP protect: inactive[10 µM]

How did Nc1c(S(=O)(=O)c2cccs2)c2nc3ccccc3nc2n1CCc1ccccc1 do in these assays?
GLA spleen mod: inconclusive; PKM2 activator: inactive; GLA inh pH 4.5: inconclusive; HttQ103 aggreg: inconclusive; HTT ATP protect: inactive

Results for CO[C@H]1COC(=O)[C@H](C)NC(=O)C/C=C\[C@@H](C)[C@H](OC)COC(=O)[C@@H](OCc2ccccc2)/C=C\[C@@H]1C ?
GLA spleen mod: inactive[17.5 µM]; HTT ATP protect: inactive[10 µM]

What do the screens show for `CCCCC/C=C\C\C=C/C=C/C=C/[C@@H](SCC(NC(=O)CCC(N)C(=O)O)C(=O)NCC(=O)O)[C@@H](O)CCCC(=O)O` (some centres not stated)?
GLA spleen mod: inactive; GLA inh pH 4.5: inactive

How did Cc1ccc(S(=O)(=O)N2CCCN(S(=O)(=O)c3ccc4ccccc4c3)CC2)cc1 do in these assays?
GLA spleen mod: inactive; PKM2 activator: 0.71µM; GLA inh pH 4.5: inactive; HttQ103 aggreg: inconclusive; HTT ATP protect: inactive[10 µM]; HeLa tox: inactive

What do the screens show for `O=c1oc2cc(O)ccc2cc1-c1ccc2c(c1)OCCO2`?
GLA spleen mod: inconclusive; GLA inh pH 4.5: inactive; HTT ATP protect: inactive

How did COc1ccc(N2C(=O)[C@@H]3[C@H](C2=O)[C@H]2C=CC=NN2[C@@H]3C(=O)Nc2ccc(Cl)cc2)cc1 do in these assays?
GLA spleen mod: inactive; PKM2 activator: 8.9µM; GLA inh pH 4.5: inactive; HttQ103 aggreg: inactive[9.22 µM]; HTT ATP protect: inactive[10 µM]

How did Cc1ccc(S(=O)(=O)N2CCN(C(=O)CSc3ccc(F)cc3)CC2)cc1 do in these assays?
PKM2 activator: 13µM

Results for Cn1c2cc(CO)sc2c2cnn(Cc3ccccc3F)c(=O)c21 ?
HeLa tox: inactive

Results for Cn1c2ccccc2c2cnn(CC(=O)Nc3cccc(F)c3)c(=O)c21 ?
GLA spleen mod: inactive; PKM2 activator: inactive; GLA inh pH 4.5: inactive; HttQ103 aggreg: inactive[9.22 µM]; HTT ATP protect: inactive[10 µM]

Results for Cc1ccc(-n2cc(S(=O)(=O)c3ccc(C)cc3)[nH]c2=O)cc1 ?
GLA spleen mod: inactive; PKM2 activator: 7.1µM; GLA inh pH 4.5: inactive; HttQ103 aggreg: inactive; HeLa tox: inactive

Results for O=S(=O)(c1ccc(Cl)cc1)N1CCN(S(=O)(=O)c2ccc3c(c2)OCCO3)CC1 ?
HeLa tox: inconclusive
